# Where “and” joins values, the source holds several entries; their conditions need not be identical. Identical values can stand only once. For part of these data: Entries with a potency or affinity are not part of this list. Calls of active or inactive are those of the source.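 The calls were made as follows, unless noted: active = thallium flux through the channel raised or lowered by more than 3 SD from vehicle-only wells, actives on both sides; inactive = the rest.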
# What was measured:
# [1] = hESC survival regulators, cell-based (AID 493140; call rule not given here;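 also: cells exposed to compounds for four days before counting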); conditions: human embryonic stem cell survival screen; stronger effect = higher value
# [2] = system: Hepatitis C virus NS3 helicase; assay: HCV NS3 helicase inhibitors, primary screen, biochemical, fluorescence polarization, LOPAC1280 library (AID 687035; in the data active = inhibition above about 37%); conditions: Purified HCV NS3 helicase, Cy5-dT15 ssDNA binding fluorescence polarization; stronger effect = higher value; concentration not given here
# [3] = Cy5 fluorescence interference with SSB-bound oligo, artefact control for HCV NS3 helicase inhibitor project, biochemical, NIH Clinical Collection, E. coli SSB (AID 743268; call rule not given here)
# [4] = modulation of C. elegans fzo-1 (AID 1259413; call rule not given here;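 also: fzo-1 mutant C. elegans worms in liquid wells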); conditions: C. elegans fzo-1 modulator screen, mean read-out; stronger effect = higher value
# [5] = viability rescue of complex I mutant cybrids, primary screen, cell-based, galactose medium, ATP luminescence (AID 1645843;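 active = z-score of at least 1.8 in each of two replicates, scored against plate mean and spread of sample wells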;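 also: positive z means more ATP and so rescue of galactose-driven cybrid death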); conditions: complex I mutant cybrid cells, 72 h, stronger effect = higher value
# F380Y/beta1 = assay: modulators of BK channel variants, profiling panel, selectivity assay, cell-based, U2OS BacMam, thallium flux, beta subunits (AID 1259406); conditions: at 30 µM;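 also: initial slope of Thallos dye fluorescence rise after thallium is added; log ratio against the mean of 0.3% DMSO vehicle wells on the same plate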
# F380Y/beta4 = assay: as above; conditions: at 30 µM
# R275C = assay: as above; conditions: at 30 µM
# R275C/beta1 = assay: as above; conditions: at 30 µM
# R275C/beta2Delta = assay: as above; conditions: at 30 µM
# R275C/beta4 = assay: as above; conditions: at 30 µM
# R275C/Slo1WT/beta2 = assay: as above; conditions: at 30 µM
# [6] = polyglutamine-triggered caspase-3 activation inhibitors, cell-based (AID 1583); conditions: polyglutamine-induced caspase-3 activation, cell assay; stronger effect = higher value;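 tested at 10 µM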
# [7] = suppressors of polyQ aggregation in yeast, 75Q-TubU reporter (AID 1593); conditions: Yeast 75Q polyglutamine aggregation reporter
# [8] = rescue of polyQ-huntingtin neuronal dysfunction in worms, whole organism, C. elegans mechanosensory neurons, N-terminal huntingtin (AID 1599); conditions: touch response, stronger effect = higher value
# [9] = inhibitors of mitochondrial cytochrome c release, biochemical, purified mitochondria (AID 1603); conditions: stronger effect = lower value;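 also: mouse liver mitochondria challenged with calcium chloride; signal normalized to the plate average as 100%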
# [10] = inhibitors of polyQ protein aggregation (AID 1604); conditions: polyglutamine-induced protein aggregation inhibition assay; stronger effect = higher value; tested at 2.5 µM
# [11] = enhancers of glutamate uptake in motor neurons, MN-1 cell line (AID 1612); conditions: MN-1 motor neuron cells, stronger effect = higher value;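 also: tested at 1 µM final; 0% = mean of DMSO vehicle wells on each plate; positive means more glutamate uptake than control and negative means less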
# [12] = suppressors of polyglutamine aggregation in yeast, 75Q-TubH (AID 1616); conditions: S. cerevisiae 75Q-TubH polyglutamine aggregation suppression; stronger effect = higher value
# [13] = liver-stage malaria parasite growth inhibition, primary screen, cell-based, HepG2, luciferase luminescence, HepG2 viability (AID 624349; in the data active = parasite load remaining mostly below about 12%, no sharp cut-off; inactive = mostly above about 10%;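 also: 100% = mean of DMSO negative control wells on the same plate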); conditions: P. berghei liver stage in HepG2, luciferase luminescence, concentration not given here; parasite load remaining: stronger effect = lower value; viability: measured here: HepG2 viability without parasites
smiles,measurement,setting,value
COc1cc2nc(N(C)CCCNC(=O)C3CCCO3)nc(N)c2cc1OC (stereo not drawn),survival,[1],6.42 (inactive)
same,inhibition,[2],-3% (inactive)
same,fluorescence ratio,[3],1.04 (inactive)
same,mean signal,[4],257 (inactive)
same,z-score,[5],-0.01 (inactive) and 0.43 (inactive)
same,log fold change Tl+ flux,F380Y/beta1,-0.0154 (inactive)
same,log fold change Tl+ flux,F380Y/beta4,0.00267 (inactive)
same,log fold change Tl+ flux,R275C,-0.0434 (inactive)
same,log fold change Tl+ flux,R275C/beta1,0.0106 (inactive)
same,log fold change Tl+ flux,R275C/beta2Delta,-0.00473 (inactive)
same,log fold change Tl+ flux,R275C/beta4,-0.0149 (inactive)
same,log fold change Tl+ flux,R275C/Slo1WT/beta2,0.00335 (inactive)
NCc1ccc(S(N)(=O)=O)cc1,inhibition,[6],-6.75%
same,score,[7],1.19
same,rescue above control,[8],-7.83
same,cytochrome c release ratio,[9],0.88
same,inhibition of aggregation,[10],81.7%
same,glutamate uptake change,[11],-7.14%
same,aggregation suppression score,[12],1.05
same,survival,[1],13.4 (inactive)
same,fluorescence ratio,[3],1.01 (inactive)
same,mean signal,[4],250 (inactive)
same,z-score,[5],1.92 (inactive)
same,log fold change Tl+ flux,F380Y/beta1,0.0173 (inactive)
same,log fold change Tl+ flux,F380Y/beta4,-0.0354 (inactive)
same,log fold change Tl+ flux,R275C,0.00729 (inactive)
same,log fold change Tl+ flux,R275C/beta1,-0.0404 (inactive)
same,log fold change Tl+ flux,R275C/beta2Delta,0.176 (active)
same,log fold change Tl+ flux,R275C/beta4,-0.0166 (inactive)
same,log fold change Tl+ flux,R275C/Slo1WT/beta2,-0.0456 (inactive)
OCCN1CCN(CCCN2c3ccccc3Sc3ccc(C(F)(F)F)cc32)CC1,inhibition,[6],-7.66%
same,score,[7],1.32
same,rescue above control,[8],0
same,cytochrome c release ratio,[9],2.24
same,inhibition of aggregation,[10],51.3%
same,glutamate uptake change,[11],-9.51%
same,aggregation suppression score,[12],1.51
same,survival,[1],5.33 (inactive)
same,inhibition,[2],-2% (inactive)
same,fluorescence ratio,[3],0.8 (active)
same,mean signal,[4],243 (inactive)
same,z-score,[5],-1.04 (inactive) and -1.87 (inactive) and -0.735 (inactive)
same,log fold change Tl+ flux,F380Y/beta1,0.117 (active)
same,log fold change Tl+ flux,F380Y/beta4,0.354 (active)
same,log fold change Tl+ flux,R275C,-0.11 (inactive)
same,log fold change Tl+ flux,R275C/beta1,0.409 (active)
same,log fold change Tl+ flux,R275C/beta2Delta,0.0662 (inactive)
same,log fold change Tl+ flux,R275C/beta4,0.23 (active)
same,log fold change Tl+ flux,R275C/Slo1WT/beta2,-0.0356 (inactive)
Cc1ncc([N+](=O)[O-])n1CC(C)O (stereo not drawn),parasite load remaining,[13],136% (inactive) and 103% (inactive) and 36% (inactive)
same,viability,[13],85.3% and 77% and 71%
same,fluorescence ratio,[3],1.05 (inactive)
same,mean signal,[4],281 (inactive)
same,z-score,[5],0.59 (inactive) and 0.27 (inactive)
same,log fold change Tl+ flux,F380Y/beta1,-0.0446 (inactive)
same,log fold change Tl+ flux,F380Y/beta4,0.0424 (inactive)
same,log fold change Tl+ flux,R275C,-0.115 (active)
same,log fold change Tl+ flux,R275C/beta1,0.00616 (inactive)
same,log fold change Tl+ flux,R275C/beta2Delta,-0.0048 (inactive)
same,log fold change Tl+ flux,R275C/beta4,-0.0387 (inactive)
same,log fold change Tl+ flux,R275C/Slo1WT/beta2,0.0129 (inactive)
O=C1C(CCS(=O)c2ccccc2)C(=O)N(c2ccccc2)N1c1ccccc1 (stereo not drawn),inhibition,[6],18.6%
same,score,[7],0.1
same,rescue above control,[8],-11.1
same,cytochrome c release ratio,[9],0.57
same,inhibition of aggregation,[10],71.9%
same,glutamate uptake change,[11],-6.33%
same,aggregation suppression score,[12],0.341
same,survival,[1],40.2 (inactive)
same,mean signal,[4],224 (inactive)
same,z-score,[5],-0.05 (inactive)
same,log fold change Tl+ flux,F380Y/beta1,0.0248 (inactive)
same,log fold change Tl+ flux,F380Y/beta4,0.0952 (inactive)
same,log fold change Tl+ flux,R275C,-0.0788 (inactive)
same,log fold change Tl+ flux,R275C/beta1,0.0129 (inactive)
same,log fold change Tl+ flux,R275C/beta2Delta,-0.0044 (inactive)
same,log fold change Tl+ flux,R275C/beta4,-0.0311 (inactive)
same,log fold change Tl+ flux,R275C/Slo1WT/beta2,0.0214 (inactive)

# Source: PubChem BioAssay
